{
  "source": "the supplement of paper PMC11219838",
  "key": {"[1]": {"tested_on": "Caenorhabditis elegans dauer (daf-2(e1370))", "test": "proportion of mobile C. elegans dauer larvae relative to DMSO control (fraction of DMSO control); higher = more viable, less nematicidal, active = 0.63 or less; extreme values may be limits of the assay", "conditions": "60 µM; 5 days; temperature: 20 °C", "method_in_brief": "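Synchronized C. elegans larvae were kept for 48 h at 25 °C on MYOB plates seeded with E. coli OP50 to induce dauer formation, and roughly 20 dauers were transferred into each well of a 96-well plate containing liquid NGM. Compound was pinned in to a final concentration of 60 µM with 0.6% v/v DMSO, and the sealed plates were shaken at 200 rpm for 5 days at 20 °C. The fraction of mobile worms was scored under a dissection microscope against DMSO-only wells and averaged across two biological replicates.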"}, "Ditylenchus dipsaci": {"tested_on": "Ditylenchus dipsaci", "test": "proportion of mobile D. dipsaci (mixed stage) relative to DMSO control (fraction of DMSO control); higher = more viable, less nematicidal, active = 0.86 or less; extreme values may be limits of the assay", "conditions": "60 µM; 5 days; temperature: 20 °C", "method_in_brief": "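D. dipsaci were grown on pea plants in Gamborg B-5 agar and extracted through a filter funnel into water, and about 20 worms were added per 96-well well in distilled water. Compound was pinned to 60 µM final (0.6% v/v DMSO), and sealed plates were shaken at 200 rpm for 5 days at 20 °C. After 2 µL 1 M NaOH was added, mobile worms were scored microscopically. Mobility was expressed relative to DMSO controls and averaged over two biological replicates.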"}},
  "note": "A number with no mark means an inactive call.",
  "data": [
    {"smiles": "CCc1ccc(C(=O)Nc2ccccc2-c2nc(-c3cccnc3)no2)cc1", "values": [
      {"measurement": "proportion of mobile C. elegans dauer larvae", "setting": "[1]", "value": 1},
      {"measurement": "proportion of mobile D. dipsaci", "setting": "Ditylenchus dipsaci", "value": 1}
    ]},
    {"smiles": "O=C(CSc1nnc(-c2ccc(Br)cc2)o1)N1CCCCCC1", "values": [
      {"measurement": "proportion of mobile C. elegans dauer larvae", "setting": "[1]", "value": 1},
      {"measurement": "proportion of mobile D. dipsaci", "setting": "Ditylenchus dipsaci", "value": 1}
    ]},
    {"smiles": "CCCCC(=O)Nc1ccccc1-c1nc(-c2ccncc2)no1", "values": [
      {"measurement": "proportion of mobile C. elegans dauer larvae", "setting": "[1]", "value": 1},
      {"measurement": "proportion of mobile D. dipsaci", "setting": "Ditylenchus dipsaci", "value": 1}
    ]},
    {"smiles": "COc1ccc(-c2nnc(SCC(=O)Nc3ccc(Br)c(C)c3)o2)cc1", "values": [
      {"measurement": "proportion of mobile C. elegans dauer larvae", "setting": "[1]", "value": 1},
      {"measurement": "proportion of mobile D. dipsaci", "setting": "Ditylenchus dipsaci", "value": 1}
    ]},
    {"smiles": "COc1ccc(-c2nnc(SCC(=O)Nc3ccccc3F)o2)cc1", "values": [
      {"measurement": "proportion of mobile C. elegans dauer larvae", "setting": "[1]", "value": 1},
      {"measurement": "proportion of mobile D. dipsaci", "setting": "Ditylenchus dipsaci", "value": 1}
    ]},
    {"smiles": "CCOc1nc(-c2ccccc2)ccc1-c1noc(-c2cccc(C)c2)n1", "values": [
      {"measurement": "proportion of mobile C. elegans dauer larvae", "setting": "[1]", "value": 1},
      {"measurement": "proportion of mobile D. dipsaci", "setting": "Ditylenchus dipsaci", "value": 1}
    ]},
    {"smiles": "Brc1ccc(-c2noc(CSc3ccccc3)n2)cc1", "values": [
      {"measurement": "proportion of mobile C. elegans dauer larvae", "setting": "[1]", "value": 1},
      {"measurement": "proportion of mobile D. dipsaci", "setting": "Ditylenchus dipsaci", "value": 1}
    ]},
    {"smiles": "COc1cccc(-c2noc(COc3ccccc3Cl)n2)c1", "values": [
      {"measurement": "proportion of mobile C. elegans dauer larvae", "setting": "[1]", "value": 1},
      {"measurement": "proportion of mobile D. dipsaci", "setting": "Ditylenchus dipsaci", "value": 1}
    ]},
    {"smiles": "Clc1ccc(-c2nc(-c3cccnc3)no2)c(Cl)c1", "values": [
      {"measurement": "proportion of mobile C. elegans dauer larvae", "setting": "[1]", "value": "0.625 (active)"},
      {"measurement": "proportion of mobile D. dipsaci", "setting": "Ditylenchus dipsaci", "value": 1}
    ]},
    {"smiles": "O=C(Nc1ccc(-c2noc(-c3ccccn3)n2)cc1)c1cccc(Cl)c1", "values": [
      {"measurement": "proportion of mobile C. elegans dauer larvae", "setting": "[1]", "value": 1},
      {"measurement": "proportion of mobile D. dipsaci", "setting": "Ditylenchus dipsaci", "value": 1}
    ]},
    {"smiles": "O=C(CSc1nnc(-c2ccc(Cl)cc2)o1)Nc1ccc(F)cc1", "values": [
      {"measurement": "proportion of mobile C. elegans dauer larvae", "setting": "[1]", "value": 1},
      {"measurement": "proportion of mobile D. dipsaci", "setting": "Ditylenchus dipsaci", "value": 1}
    ]},
    {"smiles": "Fc1ccc(-c2nc(-c3ccc(Br)cc3)no2)cc1", "values": [
      {"measurement": "proportion of mobile C. elegans dauer larvae", "setting": "[1]", "value": 1},
      {"measurement": "proportion of mobile D. dipsaci", "setting": "Ditylenchus dipsaci", "value": 1}
    ]},
    {"smiles": "O=C(CSc1nnc(-c2ccco2)o1)Nc1ccc(Br)cn1", "values": [
      {"measurement": "proportion of mobile C. elegans dauer larvae", "setting": "[1]", "value": 1},
      {"measurement": "proportion of mobile D. dipsaci", "setting": "Ditylenchus dipsaci", "value": 1}
    ]},
    {"smiles": "CC(Oc1ccccc1)c1nc(-c2cccnc2)no1", "note": "(stereo not drawn)", "values": [
      {"measurement": "proportion of mobile C. elegans dauer larvae", "setting": "[1]", "value": 1},
      {"measurement": "proportion of mobile D. dipsaci", "setting": "Ditylenchus dipsaci", "value": 1}
    ]},
    {"smiles": "COc1cccc(-c2nnc(SCc3ccccc3C)o2)c1", "values": [
      {"measurement": "proportion of mobile C. elegans dauer larvae", "setting": "[1]", "value": 1},
      {"measurement": "proportion of mobile D. dipsaci", "setting": "Ditylenchus dipsaci", "value": 1}
    ]},
    {"smiles": "Cc1cc(C)cc(OCc2nc(-c3cc(C)nc4ccccc34)no2)c1", "values": [
      {"measurement": "proportion of mobile C. elegans dauer larvae", "setting": "[1]", "value": 1},
      {"measurement": "proportion of mobile D. dipsaci", "setting": "Ditylenchus dipsaci", "value": 1}
    ]},
    {"smiles": "Cc1ccc(C(=O)CSc2nnc(-c3ccco3)o2)o1", "values": [
      {"measurement": "proportion of mobile C. elegans dauer larvae", "setting": "[1]", "value": 1},
      {"measurement": "proportion of mobile D. dipsaci", "setting": "Ditylenchus dipsaci", "value": 1}
    ]},
    {"smiles": "COc1ccc(-c2noc(CSc3nc(C)cc(C)n3)n2)cc1", "values": [
      {"measurement": "proportion of mobile C. elegans dauer larvae", "setting": "[1]", "value": 1},
      {"measurement": "proportion of mobile D. dipsaci", "setting": "Ditylenchus dipsaci", "value": "0.833 (active)"}
    ]},
    {"smiles": "FC(F)(F)c1cccc(-c2noc(-c3cccnc3)n2)c1", "values": [
      {"measurement": "proportion of mobile C. elegans dauer larvae", "setting": "[1]", "value": 1},
      {"measurement": "proportion of mobile D. dipsaci", "setting": "Ditylenchus dipsaci", "value": 0.914}
    ]},
    {"smiles": "Cc1ccccc1CSc1nnc(-c2ccco2)o1", "values": [
      {"measurement": "proportion of mobile C. elegans dauer larvae", "setting": "[1]", "value": "0.5 (active)"},
      {"measurement": "proportion of mobile D. dipsaci", "setting": "Ditylenchus dipsaci", "value": 1}
    ]},
    {"smiles": "COc1ccc(-c2noc(-c3ccccc3Br)n2)cc1", "values": [
      {"measurement": "proportion of mobile C. elegans dauer larvae", "setting": "[1]", "value": 1},
      {"measurement": "proportion of mobile D. dipsaci", "setting": "Ditylenchus dipsaci", "value": 1}
    ]},
    {"smiles": "Cc1ccc(SC(C)c2nc(-c3cccnc3)no2)cc1", "note": "(stereo not drawn)", "values": [
      {"measurement": "proportion of mobile C. elegans dauer larvae", "setting": "[1]", "value": 1},
      {"measurement": "proportion of mobile D. dipsaci", "setting": "Ditylenchus dipsaci", "value": 1}
    ]},
    {"smiles": "c1ccc(-c2noc(CSc3nc4ccccc4[nH]3)n2)cc1", "values": [
      {"measurement": "proportion of mobile C. elegans dauer larvae", "setting": "[1]", "value": 1},
      {"measurement": "proportion of mobile D. dipsaci", "setting": "Ditylenchus dipsaci", "value": 1}
    ]},
    {"smiles": "Cc1ccc(-c2nnc(SCc3ccccc3C#N)o2)cc1", "values": [
      {"measurement": "proportion of mobile C. elegans dauer larvae", "setting": "[1]", "value": 1},
      {"measurement": "proportion of mobile D. dipsaci", "setting": "Ditylenchus dipsaci", "value": 1}
    ]},
    {"smiles": "CCOc1ccccc1NC(=O)CSc1nnc(-c2ccco2)o1", "values": [
      {"measurement": "proportion of mobile C. elegans dauer larvae", "setting": "[1]", "value": 1},
      {"measurement": "proportion of mobile D. dipsaci", "setting": "Ditylenchus dipsaci", "value": 1}
    ]},
    {"smiles": "Clc1ccc(OCc2nc(-c3cccnc3)no2)c(Cl)c1", "values": [
      {"measurement": "proportion of mobile C. elegans dauer larvae", "setting": "[1]", "value": 1},
      {"measurement": "proportion of mobile D. dipsaci", "setting": "Ditylenchus dipsaci", "value": 1}
    ]},
    {"smiles": "CCOC(=O)c1sc(NC(=O)CSc2nnc(-c3ccc(Cl)cc3)o2)c(C#N)c1C", "values": [
      {"measurement": "proportion of mobile C. elegans dauer larvae", "setting": "[1]", "value": 1},
      {"measurement": "proportion of mobile D. dipsaci", "setting": "Ditylenchus dipsaci", "value": 1}
    ]},
    {"smiles": "CC(C)(Oc1ccc(Cl)cc1)c1nc(-c2ccncc2)no1", "values": [
      {"measurement": "proportion of mobile C. elegans dauer larvae", "setting": "[1]", "value": 1},
      {"measurement": "proportion of mobile D. dipsaci", "setting": "Ditylenchus dipsaci", "value": 1}
    ]},
    {"smiles": "NC(=O)COc1ccccc1-c1nc(-c2ccccc2Cl)no1", "values": [
      {"measurement": "proportion of mobile C. elegans dauer larvae", "setting": "[1]", "value": 1},
      {"measurement": "proportion of mobile D. dipsaci", "setting": "Ditylenchus dipsaci", "value": 1}
    ]},
    {"smiles": "COc1cccc(NC(=O)CSc2nnc(-c3ccc(C)cc3)o2)c1", "values": [
      {"measurement": "proportion of mobile C. elegans dauer larvae", "setting": "[1]", "value": 1},
      {"measurement": "proportion of mobile D. dipsaci", "setting": "Ditylenchus dipsaci", "value": 1}
    ]},
    {"smiles": "COc1ccc(-c2nc(-c3ccccc3Cl)no2)cc1", "values": [
      {"measurement": "proportion of mobile C. elegans dauer larvae", "setting": "[1]", "value": 1},
      {"measurement": "proportion of mobile D. dipsaci", "setting": "Ditylenchus dipsaci", "value": 1}
    ]},
    {"smiles": "Cc1cc(OCc2nc(-c3ccccc3)no2)ccc1Cl", "values": [
      {"measurement": "proportion of mobile C. elegans dauer larvae", "setting": "[1]", "value": 1},
      {"measurement": "proportion of mobile D. dipsaci", "setting": "Ditylenchus dipsaci", "value": 1}
    ]},
    {"smiles": "Cc1ccccc1OCc1nc(-c2ccc(Br)cc2)no1", "values": [
      {"measurement": "proportion of mobile C. elegans dauer larvae", "setting": "[1]", "value": 1},
      {"measurement": "proportion of mobile D. dipsaci", "setting": "Ditylenchus dipsaci", "value": 1}
    ]},
    {"smiles": "Cc1ccc(-c2nc(-c3ccccc3Cl)no2)c(Cl)c1", "values": [
      {"measurement": "proportion of mobile C. elegans dauer larvae", "setting": "[1]", "value": 1},
      {"measurement": "proportion of mobile D. dipsaci", "setting": "Ditylenchus dipsaci", "value": 1}
    ]},
    {"smiles": "Brc1cccc(-c2nc(-c3ccncc3)no2)c1", "values": [
      {"measurement": "proportion of mobile C. elegans dauer larvae", "setting": "[1]", "value": 1},
      {"measurement": "proportion of mobile D. dipsaci", "setting": "Ditylenchus dipsaci", "value": 1}
    ]},
    {"smiles": "O=C(CSc1nnc(-c2ccccc2)o1)Nc1cccc(C(F)(F)F)c1", "values": [
      {"measurement": "proportion of mobile C. elegans dauer larvae", "setting": "[1]", "value": 1},
      {"measurement": "proportion of mobile D. dipsaci", "setting": "Ditylenchus dipsaci", "value": 1}
    ]},
    {"smiles": "Cc1ccc(-c2nc(-c3ccc(Br)cc3)no2)cc1", "values": [
      {"measurement": "proportion of mobile C. elegans dauer larvae", "setting": "[1]", "value": 1},
      {"measurement": "proportion of mobile D. dipsaci", "setting": "Ditylenchus dipsaci", "value": 1}
    ]},
    {"smiles": "Clc1ccc(OCc2nc(-c3ccc(Br)o3)no2)cc1", "values": [
      {"measurement": "proportion of mobile C. elegans dauer larvae", "setting": "[1]", "value": 1},
      {"measurement": "proportion of mobile D. dipsaci", "setting": "Ditylenchus dipsaci", "value": 1}
    ]},
    {"smiles": "Clc1ccccc1OCc1nc(-c2cccs2)no1", "values": [
      {"measurement": "proportion of mobile C. elegans dauer larvae", "setting": "[1]", "value": 1},
      {"measurement": "proportion of mobile D. dipsaci", "setting": "Ditylenchus dipsaci", "value": 1}
    ]}
  ]
}
